Measured values published in PubChem BioAssay (NCATS).
Results filed as inconclusive are left out. Activity calls are given as the source filed them. Calls come from the whole dose curve; as a rule, active = well fitted inhibition curve with a large enough effect; inconclusive = small, poorly fitted or top-dose-only effect; inactive = flat fitted curve, though single readings scatter. Peptide text beside a SMILES is read from it.

Tests used:
Experiment in all cases: qHTS profiling for inhibitors of Plasmodium falciparum proliferation (AID 504749); note: nearly all actives have a fitted effect of over 60% in size
Details in all cases: P. falciparum in erythrocytes, SYBR Green DNA, 72 h; series mostly up to 28.7 µM
[1] = test system: DIV17
Procedure, shortened: (§1)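 Readout was DNA-dye fluorescence from lysed cultures, ex 485/em 535 nm. Parasitized red cells had grown 72 h with compound; data scaled between 0.29 uM artemisinin and DMSO wells and corrected using vehicle-only plates.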

[2] = test system: DIV30
Procedure, shortened: as §1

[3] = test system: Dd2
Procedure, shortened: as §1

[4] = test system: ECU
Procedure, shortened: as §1

[5] = test system: FAB9
Procedure, shortened: as §1

[6] = test system: GB4
Procedure, shortened: as §1

[7] = test system: HB3
Procedure, shortened: as §1

[8] = test system: ICS
Procedure, shortened: as §1

[9] = test system: JCK
Procedure, shortened: as §1

[10] = test system: N140
Procedure, shortened: as §1

[11] = test system: P93_24
Procedure, shortened: as §1

[12] = test system: P94_40
Procedure, shortened: as §1

[13] = test system: PAD
Procedure, shortened: as §1

[14] = test system: PC15
Procedure, shortened: as §1

[15] = test system: PC26
Procedure, shortened: as §1

[16] = test system: PC49
Procedure, shortened: as §1

[17] = test system: SC27B
Procedure, shortened: as §1

[18] = test system: TAB109
Procedure, shortened: as §1

[19] = test system: TAB113
Procedure, shortened: as §1

[20] = test system: TAB165
Procedure, shortened: as §1

Measured: Potency
Potency is the fitted concentration of half-maximal effect.

O=C(O)c1cccc(-c2noc(-c3ccccc3F)n2)c1
inactive: all assays above

CC(C)[C@H](N)C(=O)OCCOCn1cnc2c(=O)[nH]c(N)nc21
inactive: all assays above

C[C@]12CCC(=O)C=C1CC[C@@H]1[C@H]2[C@@H](O)C[C@@]2(C)[C@H]1CC[C@]2(O)C(=O)CO
inactive: all assays above

Nc1cccc2c1CN(C1CCC(=O)NC1=O)C2=O (stereo not given)
inactive: all assays above

O=C(O)c1cccnc1Nc1cccc(C(F)(F)F)c1
inactive: all assays above

O=C(NC(Cc1cc(=O)[nH]c2ccccc12)C(=O)O)c1ccc(Cl)cc1 (stereo not given)
inactive: all assays above

Cc1ccc(C)c(OCCCC(C)(C)C(=O)O)c1
inactive: all assays above

CCCOc1ccc2nc(NC(=O)OC)[nH]c2c1
inactive: all assays above

CCC1=C(C)CN(C(=O)NCCc2ccc(S(=O)(=O)NC(=O)NC3CCC(C)CC3)cc2)C1=O (stereo not given)
inactive: all assays above

CCCCc1ccc2nc(NC(=O)OC)[nH]c2c1
inactive: all assays above

COc1ccc(C2(C#N)CCC(C(=O)O)CC2)cc1OC1CCCC1 (stereo not given)
inactive: all assays above

COC(=O)[C@H](Cc1ccccc1)NC(=O)[C@@H](N)CC(=O)O (H-Asp-Phe-OMe)
inactive: all assays above

Cc1nc2n(c(=O)c1CCN1CCC(c3noc4cc(F)ccc34)CC1)CCCC2
active: [8] 12600 nM
inactive: all other assays above

Cc1cccc(C)c1OCC(=O)N[C@@H](Cc1ccccc1)[C@@H](O)C[C@H](Cc1ccccc1)NC(=O)[C@H](C(C)C)N1CCCNC1=O
active: [1] 1900 nM | [2] 1900 nM | [3] 10000 nM | [4] 1000 nM | [5] 11200 nM | [6] 3790 nM | [7] 7940 nM | [8] 891 nM | [9] 7940 nM | [10] 708 nM | [11] 1120 nM | [12] 2510 nM | [13] 891 nM | [14] 3980 nM | [15] 1900 nM | [16] 2000 nM | [17] 1120 nM | [18] 2820 nM | [19] 1780 nM | [20] 1000 nM

Cc1ncc([N+](=O)[O-])n1CC(C)O (stereo not given)
inactive: all assays above

Nc1ccc(S(N)(=O)=O)cc1
inactive: all assays above

Nc1cc(C(Cl)=C(Cl)Cl)c(S(N)(=O)=O)cc1S(N)(=O)=O
inactive: all assays above

CCN(CC)CCOc1ccc(Cc2ccccc2)cc1
inactive: all assays above

N[C@@H](Cc1cc(I)c(Oc2cc(I)c(O)c(I)c2)c(I)c1)C(=O)O
inactive: all assays above

COc1cc2c(cc1OC)C1CC(=O)C(CC(C)C)CN1CC2 (stereo not given)
inactive: all assays above

CC1(C)NC(=O)N(c2ccc([N+](=O)[O-])c(C(F)(F)F)c2)C1=O
inactive: all assays above

O=P(O)(O)C(O)(Cn1ccnc1)P(=O)(O)O
inactive: all assays above

C[C@H](Cn1cnc2c(N)ncnc21)OCP(=O)(O)O
inactive: all assays above

Cc1cc2cc3c(C)cc(=O)oc3c(C)c2o1
inactive: all assays above
